# According to PMC5700166:
# Tests used:
# Test in all cases: protein-binding microarray (PBM); PBM: ~300 nM protein, 6 mM HEPES pH 7.8, 80 mM KCl, 0.5 mM EDTA, 0.5 mM EGTA, 6% glycerol, 35 ng/ul poly-dIdC, 1% milk, 1 h, room temperature; Ap Aiptasia and Nv Nematostella (sea anemones) / Co Capsaspora / Aq Amphimedon (sponge) / Dm Drosophila / Hu human; RHD is the Rel homology domain; high values mean tight binding
# Settings in all cases: dsDNA, one strand shown
# GST-Ap-NF-kB RHD = target: T1, GST-Ap-NF-kB RHD (Exaiptasia pallida (Aiptasia), UniProt A0A913YAJ5 2-422)
# T1 sequence: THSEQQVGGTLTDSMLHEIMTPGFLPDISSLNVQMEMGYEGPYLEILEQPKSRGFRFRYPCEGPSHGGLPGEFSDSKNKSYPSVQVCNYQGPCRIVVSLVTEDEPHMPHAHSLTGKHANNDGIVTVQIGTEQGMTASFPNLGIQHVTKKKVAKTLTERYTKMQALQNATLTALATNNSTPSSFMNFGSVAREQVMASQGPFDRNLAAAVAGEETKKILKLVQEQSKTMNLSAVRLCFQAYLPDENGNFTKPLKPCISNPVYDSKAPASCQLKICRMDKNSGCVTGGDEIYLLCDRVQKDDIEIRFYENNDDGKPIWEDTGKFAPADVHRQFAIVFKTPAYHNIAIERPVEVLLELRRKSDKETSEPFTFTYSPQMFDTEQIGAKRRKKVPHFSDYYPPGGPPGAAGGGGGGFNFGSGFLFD
# [1] = target: T2, GST-Nv-NF-kB (Cys allele) (Nematostella vectensis, UniProt E5G601 2-411)
# T2 sequence: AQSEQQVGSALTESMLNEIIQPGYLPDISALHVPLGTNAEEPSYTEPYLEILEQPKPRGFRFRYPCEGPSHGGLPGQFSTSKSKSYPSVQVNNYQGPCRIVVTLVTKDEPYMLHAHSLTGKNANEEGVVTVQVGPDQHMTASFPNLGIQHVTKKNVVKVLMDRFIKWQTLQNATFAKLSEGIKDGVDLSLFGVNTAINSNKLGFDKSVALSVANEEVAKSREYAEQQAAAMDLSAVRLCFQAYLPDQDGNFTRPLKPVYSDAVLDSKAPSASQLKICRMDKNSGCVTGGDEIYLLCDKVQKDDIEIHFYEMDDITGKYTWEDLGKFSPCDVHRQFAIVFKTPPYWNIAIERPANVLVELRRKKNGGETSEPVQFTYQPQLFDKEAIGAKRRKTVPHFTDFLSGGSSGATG
# GST-Co-NF-kB = target: T3, GST-Co-NF-kB (Capsaspora owczarzaki, UniProt F1ARL5 200-546)
# T3 sequence: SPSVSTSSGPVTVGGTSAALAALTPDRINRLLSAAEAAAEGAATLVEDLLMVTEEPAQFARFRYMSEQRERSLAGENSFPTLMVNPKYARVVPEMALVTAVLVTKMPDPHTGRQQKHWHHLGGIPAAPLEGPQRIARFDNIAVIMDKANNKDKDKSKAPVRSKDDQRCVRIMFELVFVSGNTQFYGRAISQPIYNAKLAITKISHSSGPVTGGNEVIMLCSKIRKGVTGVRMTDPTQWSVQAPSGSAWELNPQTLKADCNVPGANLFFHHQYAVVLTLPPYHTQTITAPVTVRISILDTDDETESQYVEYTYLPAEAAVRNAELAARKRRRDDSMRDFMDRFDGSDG
# GST-Dm-Relish = target: T4, GST-Dm-Relish (Drosophila melanogaster, UniProt Q94527 99-473)
# T4 sequence: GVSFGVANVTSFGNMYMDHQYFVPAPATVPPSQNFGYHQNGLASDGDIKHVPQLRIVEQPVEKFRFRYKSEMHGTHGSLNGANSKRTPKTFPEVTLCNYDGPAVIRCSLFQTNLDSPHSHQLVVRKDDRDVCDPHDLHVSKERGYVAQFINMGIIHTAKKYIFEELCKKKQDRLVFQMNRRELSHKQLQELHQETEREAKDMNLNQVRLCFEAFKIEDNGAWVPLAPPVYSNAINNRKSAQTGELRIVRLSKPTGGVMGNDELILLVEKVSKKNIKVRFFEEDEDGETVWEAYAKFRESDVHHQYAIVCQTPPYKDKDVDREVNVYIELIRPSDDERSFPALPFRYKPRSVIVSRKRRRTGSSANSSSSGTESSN
# GST-Aq-NF-kB = target: T5, GST-Aq-NF-kB (Amphimedon queenslandica, UniProt A9Y5G7 2-389)
# T5 sequence: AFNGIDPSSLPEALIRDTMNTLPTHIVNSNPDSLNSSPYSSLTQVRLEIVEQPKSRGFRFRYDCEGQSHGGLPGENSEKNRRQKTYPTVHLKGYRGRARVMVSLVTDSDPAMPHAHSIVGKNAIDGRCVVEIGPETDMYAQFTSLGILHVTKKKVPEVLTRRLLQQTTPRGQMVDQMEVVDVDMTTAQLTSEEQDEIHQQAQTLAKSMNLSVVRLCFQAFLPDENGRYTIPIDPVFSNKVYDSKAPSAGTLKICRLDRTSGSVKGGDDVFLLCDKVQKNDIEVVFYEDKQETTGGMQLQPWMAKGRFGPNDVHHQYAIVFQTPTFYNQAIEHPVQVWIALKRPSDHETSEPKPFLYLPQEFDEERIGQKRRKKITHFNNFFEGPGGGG
# GST-Hu-p50 = GST-Hu-p50 (Homo sapiens, UniProt P19838 7-356)
# Sequence of GST-Hu-p50 (P19838 7-356): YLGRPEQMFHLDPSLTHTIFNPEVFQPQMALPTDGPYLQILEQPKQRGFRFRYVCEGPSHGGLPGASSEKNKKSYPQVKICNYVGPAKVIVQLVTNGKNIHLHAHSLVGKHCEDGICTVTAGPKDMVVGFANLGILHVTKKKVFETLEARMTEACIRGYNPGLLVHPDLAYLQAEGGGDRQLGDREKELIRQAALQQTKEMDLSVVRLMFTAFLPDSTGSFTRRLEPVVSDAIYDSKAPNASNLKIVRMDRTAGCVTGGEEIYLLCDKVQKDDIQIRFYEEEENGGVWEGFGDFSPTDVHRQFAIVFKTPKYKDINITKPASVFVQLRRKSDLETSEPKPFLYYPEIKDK
Sequence,binding signal (GST-Ap-NF-kB RHD) [z-score],binding signal [1] [z-score],binding signal (GST-Co-NF-kB) [z-score],binding signal (GST-Dm-Relish) [z-score],binding signal (GST-Aq-NF-kB) [z-score],binding signal (GST-Hu-p50) [z-score]
CCGATTAACATCACGGAATTCCCTGATGTTAATCGGGTCTTGATTCGCTTGACGCTGCTG,6.01,6.74,3.4,7.05,7.07,4.62
CCGATTAACATCAACTATCCCCCTGATGTTAATCGGGTCTTGATTCGCTTGACGCTGCTG,5.83,4.03,6.08,2.98,4.04,4.09
CCGATTAACATCAAGGAACCCCCTGATGTTAATCGGGTCTTGATTCGCTTGACGCTGCTG,8.43,5.99,2.03,10.4,6.6,6.57
CCGATTAACATCAGAAGTCCCCCTGATGTTAATCGGGTCTTGATTCGCTTGACGCTGCTG,7.95,7.32,5.95,7.74,6.54,6.36
CCGATTAACATCAGGGAGTTTACTGATGTTAATCGGGTCTTGATTCGCTTGACGCTGCTG,3.14,4.14,1.37,5.53,5.6,4.19
CCGATTAACATCAGATAACCCCCTGATGTTAATCGGGTCTTGATTCGCTTGACGCTGCTG,7.2,5.72,2.43,6.66,6.11,5.79
CCGATTAACATCAGGGGGAGTTATGATGTTAATCGGGTCTTGATTCGCTTGACGCTGCTG,6.7,5.95,7.05,5.28,6.18,6.55
CCGATTAACATCAAGAAAATCCCTGATGTTAATCGGGTCTTGATTCGCTTGACGCTGCTG,5.56,5.43,2.27,6.64,5.58,4.6
CCGATTAACATCAGGAACCCCCCTGATGTTAATCGGGTCTTGATTCGCTTGACGCTGCTG,8.98,6.2,3.38,9.74,7.32,5.86
CCGATTAACATCAAAAAATCCCTTGATGTTAATCGGGTCTTGATTCGCTTGACGCTGCTG,6.16,7.58,1.77,8.1,7.46,5.47
CCGATTAACATCAGGGGACGTTATGATGTTAATCGGGTCTTGATTCGCTTGACGCTGCTG,4.77,5,3.19,2.7,4.72,4.56
CCGATTAACATCAGGGGGTTATATGATGTTAATCGGGTCTTGATTCGCTTGACGCTGCTG,6.77,5.64,3.18,6.58,6.3,5.59
CCGATTAACATCACGGGAACTCCTGATGTTAATCGGGTCTTGATTCGCTTGACGCTGCTG,3.24,2.3,1.84,6.49,4.59,1.48
